Laboratory results: PubChem BioAssay (NCATS)
Inconclusive results are not listed. A call without a number means that no potency is given here. Calls of active or inactive are those of the source. Calls come from the whole dose curve; as a rule, active = well fitted curve in the direction sought with a large enough effect; inconclusive = small, poorly fitted or top-dose-only effect, or another doubt; inactive = no such curve, though single readings can be large; an effect the other way counts as inactive or inconclusive.

Experiments:
[1] = qHTS of pediatric cancer cell lines to identify multiple opportunities for drug repurposing: Primary screen for TC32 cells (AID 1347089); note: nearly all actives have a fitted effect of over 60% in size
Procedure, shortened: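 Measured quantity: luminescence from CellTiter-Glo, reflecting metabolically active TC32 cells following 48 h of compound. Curves came straight from multi-point titrations, with 8 or 11 points in primary and 11 in confirmatory screening.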

[2] = qHTS of pediatric cancer cell lines to identify multiple opportunities for drug repurposing: Primary screen for DAOY cells (AID 1347090); note: nearly all actives have a fitted effect of over 55% in size
Procedure, shortened: (§1)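 Cell viability, CellTiter-Glo luminescence; 500-1,000 cells/well, 8- or 11-point titration, 48 h compound exposure at 37 degrees C, 5% CO2. Controls: DMSO neutral, bortezomib 2.3 µM final as positive.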

[3] = qHTS of pediatric cancer cell lines to identify multiple opportunities for drug repurposing: Primary screen for SJ-GBM2 cells (AID 1347091)
Procedure, shortened: as §1

[4] = qHTS of pediatric cancer cell lines to identify multiple opportunities for drug repurposing: Primary screen for SK-N-MC cells (AID 1347093)
Procedure, shortened: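 Metabolically active cells were quantified by ATP-dependent luminescence (CellTiter-Glo, 15 min at room temperature) following 48 h treatment. Cells had been plated at 500-1,000 per well and settled for 5 h beforehand.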

[5] = qHTS of pediatric cancer cell lines to identify multiple opportunities for drug repurposing: Primary screen for BT-37 cells (AID 1347094)
Procedure, shortened: (§2)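 Viability was measured as metabolically active cells after 48 hours of treatment, read by CellTiter-Glo luminescence. Compounds were tested at multiple final concentrations, giving concentration-response curves.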

[6] = qHTS of pediatric cancer cell lines to identify multiple opportunities for drug repurposing: Primary screen for NB-EBc1 cells (AID 1347095)
Procedure, shortened: as §2

[7] = qHTS of pediatric cancer cell lines to identify multiple opportunities for drug repurposing: Primary screen for U-2 OS cells (AID 1347096); note: nearly all actives have a fitted effect of over 50% in size
Procedure, shortened: (§3)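 Cells (500-1,000/well) rested 5 h, then received compounds for 48 h; metabolically active cells were measured by CellTiter-Glo luminescence. Final concentrations spanned up to 46 µM (MIPE, 11-point) or 0.59 nM-46 µM (NPC, 8-point) in primary screens, 11-point in follow-ups.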

[8] = qHTS of pediatric cancer cell lines to identify multiple opportunities for drug repurposing: Primary screen for Saos-2 cells (AID 1347097); note: nearly all actives have a fitted effect of over 40% in size
Procedure, shortened: as §2

[9] = qHTS of pediatric cancer cell lines to identify multiple opportunities for drug repurposing: Primary screen for SK-N-SH cells (AID 1347098); note: nearly all actives have a fitted effect of over 65% in size
Procedure, shortened: as §3

[10] = qHTS of pediatric cancer cell lines to identify multiple opportunities for drug repurposing: Primary screen for NB1643 cells (AID 1347099); note: nearly all actives have a fitted effect of over 50% in size
Procedure, shortened: as §2

[11] = qHTS of pediatric cancer cell lines to identify multiple opportunities for drug repurposing: Primary screen for LAN-5 cells (AID 1347100)
Procedure, shortened: as §3

[12] = qHTS of pediatric cancer cell lines to identify multiple opportunities for drug repurposing: Primary screen for BT-12 cells (AID 1347101); note: nearly all actives have a fitted effect of over 25% in size
Procedure, shortened: as §3

[13] = qHTS of pediatric cancer cell lines to identify multiple opportunities for drug repurposing: Primary screen for Rh18 cells (AID 1347102); note: nearly all actives have a fitted effect of over 65% in size
Procedure, shortened: as §3

[14] = qHTS of pediatric cancer cell lines to identify multiple opportunities for drug repurposing: Primary screen for OHS-50 cells (AID 1347103); note: nearly all actives have a fitted effect of over 40% in size
Procedure, shortened: as §3

[15] = qHTS of pediatric cancer cell lines to identify multiple opportunities for drug repurposing: Primary screen for RD cells (AID 1347104); note: nearly all actives have a fitted effect of over 55% in size
Procedure, shortened: as §2

[16] = qHTS of pediatric cancer cell lines to identify multiple opportunities for drug repurposing: Primary screen for MG 63 (6-TG R) cells (AID 1347105); note: nearly all actives have a fitted effect of over 50% in size
Procedure, shortened: as §2

[17] = qHTS of pediatric cancer cell lines to identify multiple opportunities for drug repurposing: Primary screen for control Hh wild type fibroblast cells (AID 1347106); note: nearly all actives have a fitted effect of over 55% in size
Procedure, shortened: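 Cells (500-1,000/well) in growth media were settled 5 h at 37 degrees C, then given compounds for 48 h. Viability was read as CellTiter-Glo luminescence. Primary runs used MIPE at 11 points (0.78 nM-46 µM) and NPC at 8 points (0.59 nM-46 µM); follow-ups used 11 points.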

[18] = qHTS of pediatric cancer cell lines to identify multiple opportunities for drug repurposing: Primary screen for A673 cells (AID 1347092); note: nearly all actives have a fitted effect of over 45% in size
Procedure, shortened: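 Cells are plated, rested 5 h, dosed by pintool, incubated 48 h, then lysed with CellTiter-Glo and read by luminescence. DMSO is the neutral control; bortezomib at 2.3 uM final is the positive control.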
Potency is the fitted concentration of half-maximal effect.

OCc1ccccc1O
Potency [1]: inactive
Potency [2]: inactive
Potency [3]: inactive
Potency [4]: inactive
Potency [5]: inactive
Potency [6]: inactive
Potency [7]: inactive
Potency [8]: inactive
Potency [9]: inactive
Potency [10]: inactive
Potency [11]: inactive
Potency [12]: inactive
Potency [13]: inactive
Potency [14]: inactive
Potency [15]: inactive
Potency [16]: inactive
Potency [17]: inactive

NC[C@H]1O[C@H](O[C@H]2[C@H](O)[C@@H](O[C@H]3O[C@H](CO)[C@@H](O)[C@H](N)[C@H]3O)[C@H](N)C[C@@H]2N)[C@H](N)[C@@H](O)[C@@H]1O
Potency [1]: inactive
Potency [2]: inactive
Potency [3]: inactive
Potency [4]: inactive
Potency [5]: inactive
Potency [6]: inactive
Potency [7]: inactive
Potency [8]: inactive
Potency [9]: inactive
Potency [10]: inactive
Potency [11]: inactive
Potency [12]: inactive
Potency [13]: inactive
Potency [14]: inactive
Potency [15]: inactive
Potency [16]: inactive
Potency [17]: inactive

CC(=O)Oc1ccc(C(c2ccc(OC(C)=O)cc2)c2ccccn2)cc1
Potency [1]: inactive
Potency [2]: inactive
Potency [3]: inactive
Potency [18]: inactive
Potency [5]: inactive
Potency [6]: inactive
Potency [8]: inactive
Potency [9]: inactive
Potency [10]: inactive
Potency [11]: inactive
Potency [12]: inactive
Potency [13]: inactive
Potency [15]: inactive
Potency [16]: 0.211 µM (active)
Potency [17]: inactive

OC(CCN1CCCCC1)(c1ccccc1)c1ccccc1
Potency [1]: inactive
Potency [2]: inactive
Potency [3]: inactive
Potency [4]: inactive
Potency [5]: inactive
Potency [6]: inactive
Potency [7]: inactive
Potency [8]: inactive
Potency [9]: inactive
Potency [10]: inactive
Potency [11]: inactive
Potency [12]: inactive
Potency [13]: inactive
Potency [15]: inactive
Potency [16]: inactive
Potency [17]: inactive

COc1cc(/C=C/C(=O)O[C@H]2CC[C@]34C[C@]35CC[C@]3(C)[C@@H]([C@H](C)CCC=C(C)C)CC[C@@]3(C)[C@@H]5CC[C@H]4C2(C)C)ccc1O
Potency [1]: inactive
Potency [2]: inactive
Potency [3]: inactive
Potency [4]: inactive
Potency [5]: inactive
Potency [6]: inactive
Potency [7]: inactive
Potency [8]: inactive
Potency [9]: inactive
Potency [10]: inactive
Potency [11]: inactive
Potency [12]: inactive
Potency [13]: inactive
Potency [15]: inactive
Potency [17]: inactive

CC1(C)OC[C@@H](COC(=O)CCc2ccc(OC[C@@H](O)CNCCNC(=O)N3CCOCC3)cc2)O1
Potency [1]: inactive
Potency [2]: inactive
Potency [3]: inactive
Potency [4]: inactive
Potency [5]: inactive
Potency [6]: inactive
Potency [7]: inactive
Potency [8]: inactive
Potency [9]: inactive
Potency [10]: inactive
Potency [11]: inactive
Potency [12]: inactive
Potency [13]: inactive
Potency [14]: inactive
Potency [15]: inactive
Potency [16]: inactive
Potency [17]: inactive

C#C[C@]1(O)CC[C@H]2[C@@H]3CCC4=CC(=O)CC[C@@H]4[C@H]3CC[C@@]21C
Potency [1]: inactive
Potency [2]: inactive
Potency [3]: inactive
Potency [18]: inactive
Potency [4]: inactive
Potency [5]: inactive
Potency [7]: inactive
Potency [8]: inactive
Potency [9]: inactive
Potency [10]: inactive
Potency [11]: inactive
Potency [12]: inactive
Potency [13]: inactive
Potency [14]: inactive
Potency [15]: inactive
Potency [17]: inactive

CCCCC(CC)CN=C(N)NC(N)=NCCCCCCN=C(N)NC(N)=NCC(CC)CCCC (configuration not stated)
Potency [1]: 21 µM (active)
Potency [2]: 8.41 µM (active)
Potency [3]: 1.06 µM (active)
Potency [18]: 1.68 µM (active)
Potency [4]: 5.31 µM (active)
Potency [5]: 9.78 µM (active)
Potency [8]: 9.44 µM (active)
Potency [9]: 4.33 µM (active)
Potency [11]: 5.31 µM (active)
Potency [13]: 8.41 µM (active)
Potency [14]: 4.37 µM (active)
Potency [15]: 5.96 µM (active)
Potency [16]: 6.68 µM (active)

Cc1c(N(C)CS(=O)(=O)O)c(=O)n(-c2ccccc2)n1C
Potency [1]: inactive
Potency [2]: inactive
Potency [3]: inactive
Potency [4]: inactive
Potency [5]: inactive
Potency [6]: inactive
Potency [7]: inactive
Potency [8]: inactive
Potency [9]: inactive
Potency [10]: inactive
Potency [11]: inactive
Potency [13]: inactive
Potency [14]: inactive
Potency [15]: inactive
Potency [16]: inactive
Potency [17]: inactive

Cc1c(F)c(N2CCNC(C)C2)cc2c1c(=O)c(C(=O)O)cn2C1CC1 (configuration not stated)
Potency [1]: inactive
Potency [2]: inactive
Potency [3]: inactive
Potency [4]: inactive
Potency [5]: inactive
Potency [6]: inactive
Potency [7]: inactive
Potency [8]: inactive
Potency [9]: inactive
Potency [10]: inactive
Potency [11]: inactive
Potency [12]: inactive
Potency [13]: inactive
Potency [14]: inactive
Potency [15]: inactive
Potency [16]: inactive
Potency [17]: inactive

CCN(CC)C(=O)/C(C#N)=C/c1cc(O)c(O)c([N+](=O)[O-])c1
Potency [1]: inactive
Potency [2]: inactive
Potency [3]: inactive
Potency [18]: inactive
Potency [4]: inactive
Potency [7]: inactive
Potency [8]: inactive
Potency [9]: inactive
Potency [10]: inactive
Potency [13]: inactive
Potency [15]: inactive
Potency [16]: inactive
Potency [17]: inactive

CN(C)C(=S)SC(=S)N(C)C
Potency [1]: 3.74 µM (active)
Potency [2]: 0.841 µM (active)
Potency [3]: inactive
Potency [4]: 0.001 µM (active)
Potency [5]: 24.6 µM (active)
Potency [6]: 10.6 µM (active)
Potency [7]: 1.68 µM (active)
Potency [8]: 1.06 µM (active)
Potency [9]: 1.94 µM (active)
Potency [10]: 2.99 µM (active)
Potency [11]: 1.33 µM (active)
Potency [12]: 1.23 µM (active)
Potency [13]: 1.88 µM (active)
Potency [14]: 8.71 µM (active)
Potency [15]: 0.944 µM (active)
Potency [16]: 4.22 µM (active)
Potency [17]: 1.19 µM (active)

OC[C@H]1O[C@H](O[C@]2(CCl)O[C@H](CCl)[C@@H](O)[C@@H]2O)[C@H](O)[C@@H](O)[C@H]1Cl
Potency [1]: inactive
Potency [2]: inactive
Potency [3]: inactive
Potency [4]: inactive
Potency [5]: inactive
Potency [6]: inactive
Potency [7]: inactive
Potency [8]: inactive
Potency [9]: inactive
Potency [10]: inactive
Potency [11]: inactive
Potency [12]: inactive
Potency [13]: inactive
Potency [14]: inactive
Potency [15]: inactive
Potency [16]: inactive
Potency [17]: inactive

C[C@]12CCC(=O)C=C1[C@@H]1C[C@@H]1[C@H]1[C@@H]3[C@@H]4C[C@@H]4[C@@]4(CCC(=O)O4)[C@@]3(C)CC[C@@H]12
Potency [1]: inactive
Potency [2]: inactive
Potency [3]: inactive
Potency [18]: inactive
Potency [5]: inactive
Potency [6]: inactive
Potency [7]: inactive
Potency [8]: inactive
Potency [9]: inactive
Potency [10]: inactive
Potency [11]: inactive
Potency [13]: inactive
Potency [14]: 24.6 µM (active)
Potency [15]: inactive
Potency [16]: inactive
Potency [17]: inactive
